The values below come from the supplement of paper PMC8253809.

The test system of this experiment is DIPGX9 (diffuse intrinsic pontine glioma line). In words: growth inhibition (% activity, log2 RLU normalised to DMSO / staurosporine); higher = more growth inhibition. The conditions noted are these: 33 µM. Summed up: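 Approved drugs were tested in triplicate at a single final concentration of about 33 μM for 7 days at 37 °C, 5% CO2, on pHGG cell lines and H9-derived neural stem cells. Readout was CellTiter-Glo luminescence, log2-transformed and scaled per plate to % activity between solvent and positive control wells. The median over replicates gives the growth-inhibition value.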
As for `NC[C@H]1O[C@H](O[C@H]2[C@H](O)[C@@H](O[C@H]3O[C@H](CO)[C@@H](O)[C@H](N)[C@H]3O)[C@H](N)C[C@@H]2N)[C@H](N)C[C@@H]1O`, the growth inhibition is -0.0629%.

With `CN[C@@H]1[C@H](O[C@H]2[C@H](O[C@H]3[C@H](O)[C@@H](O)[C@H](N=C(N)N)[C@@H](O)[C@@H]3N=C(N)N)O[C@@H](C)[C@]2(O)C=O)O[C@@H](CO)[C@H](O)[C@H]1O`, the growth inhibition is -1.2%.

Turning to `CN1C[C@@H]2C[C@H]1CN2c1cc2c(cc1F)c(=O)c(C(=O)O)cn2C1CC1`, the growth inhibition turned out to be 1.98%.

With `O=C1C(=O)c2ccccc2C(O)=C1C1CCC(c2ccc(Cl)cc2)CC1` (stereo not given), the growth inhibition was determined as 2%.

For the molecule `CCN(CC)C(=O)/C(C#N)=C/c1cc(O)c(O)c([N+](=O)[O-])c1`, the growth inhibition turned out to be 0.533%.

`CCOC(=O)C1=C(C)NC(C)=C(C(=O)OC)C1c1cccc(Cl)c1Cl` (stereo not given): the growth inhibition turned out to be 2.94%.

Take `CCCCCCCCCC(=O)N[C@@H](Cc1c[nH]c2ccccc12)C(=O)N[C@@H](CC(N)=O)C(=O)N[C@@H](CC(=O)O)C(=O)N[C@@H]1C(=O)NCC(=O)N[C@@H](CCCN)C(=O)N[C@@H](CC(=O)O)C(=O)N[C@H](C)C(=O)N[C@@H](CC(=O)O)C(=O)NCC(=O)N[C@H](CO)C(=O)N[C@@H]([C@H](C)CC(=O)O)C(=O)N[C@@H](CC(=O)c2ccccc2N)C(=O)O[C@@H]1C`: the growth inhibition was -2.61%.

As to `CC(=O)Oc1cc2c(s1)CCN(C(C(=O)C1CC1)c1ccccc1F)C2` (stereo not given), the growth inhibition was -0.813%.

As for `Cc1[nH]c(=O)c(C#N)cc1-c1ccncc1`, the growth inhibition came to 1.64%.

Regarding `CC[N+](CC)(CC)CCOc1cccc(OCC[N+](CC)(CC)CC)c1OCC[N+](CC)(CC)CC`, the growth inhibition stood at 3.16%.
